From PubChem BioAssay
This excerpt belongs to a sample that is enriched for hits.
IL1B secr inh: inhibitors of inflammasome signaling (IL-1 beta secretion); 4.7% of 360,000 active; activity change, % at 57.5 µM; THP-1 LPS/ATP IL-1B secretion, AlphaLISA, 16 h; active compounds read low; in the data active = activity change below about -50%; inconclusive = mostly about -30% to -49%
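THP-1 cells pretreated 1 hr with compounds (up to 57.5 uM final), then stimulated with LPS (250 ng/mL final) plus ATP (1.25 mM final); secreted IL-1B measured by AlphaLISA after 16 hr, decreased signal indicating inhibition.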
TDP1 cell noCPT: qHTS for Inhibitors of human tyrosyl-DNA phosphodiesterase 1 (TDP1): qHTS in cells in absence of CPT; DT40 Tdp1-/- hTDP1 cells, no CPT, ATP luminescence, 48 h; Potency, µM (doses to about 46.2 µM), without a hit: top-dose activity change, negative = growth inhibition, usual class: inhibitors; 15% of 420,000 active; AID 686978, 2013; also: potency is read from the fitted curve at half-maximal effect; nearly all actives have a fitted effect of over 55% in size
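A cellular qHTS used chicken DT40 cells lacking endogenous Tdp1 but carrying stably transfected human TDP1. Compounds were applied without camptothecin, and cell growth kinetics were judged by ATP-dependent luminescence after ≥48 hr.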
TDP1 cell CPT: DT40-hTDP1 cell growth loss with CPT | chicken DT40 Tdp1-/-;hTDP1 cells + 20 nM CPT, ATP luminescence, 48 h | Potency, µM (top dose mostly 46.2 µM), for the others: at the top dose activity change, negative = growth inhibition, usual class: inhibitors | 12% of 420,000 active; also: potency is read from the fitted curve at half-maximal effect; nearly all actives have a fitted effect of over 55% in size
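Chicken DT40 Tdp1-/- cells stably complemented with human TDP1 were seeded at 400 cells/well in medium containing 20 nM camptothecin, exposed to pin-transferred compounds, and grown at 37 °C for at least 48 hr. Viability was read as ATP luminescence.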
HT1080 IDH1KD tx: toxicity to HT-1080 IDH1 knockdown cells (counter line). 2% of 360,000 active. Potency, µM (highest dose often 46.1 µM), for inactives: at the top dose activity, negative = toxicity, most hits filed as cytotoxic. AID 686971. HT-1080 IDH1 knockdown viability, ATP luminescence, 48 h;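 also: potency is read from the fitted curve at half-maximal effect; 0% = DMSO wells and -100% = cell-free medium wells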
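HT-1080-IDH1KD cells (IDH1 knocked down), 750/well in RPMI with 5% FBS, treated with compound 48 h at 37 degrees C. Viability by CellTiter-Glo luminescence, normalised to DMSO and no-cell wells; concentration-response curves classed.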
HT1080NT lethal: kills 2HG-producing HT-1080-NT fibrosarcoma cells; 1.6% of 360,000 active; Potency, µM (doses to about 46.1 µM), inactives show at the top dose activity, negative = less viability, hits mostly cytotoxic; AID 686970; HT-1080-NT fibrosarcoma viability, CellTiter-Glo ATP luminescence, 48 h;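 also: NT is the 2HG producing partner of a matched IDH1 knockdown line; potency is read from the fitted curve at half-maximal effect; 0% = DMSO-treated cells and -100% = media-only wells without cells; nearly all actives have a fitted effect of over 55% in size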
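Viability of the 2HG-overproducing fibrosarcoma line after 48 hours of compound exposure at 37 degrees C was determined by luminescence with CellTiter-Glo, and concentration-effect curves were then fitted and categorized.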
12-LOX inh: blocks human arachidonate 12S-lipoxygenase | P18054 | purified 12hLO, xylenol orange hydroperoxide absorbance | Potency, µM (top dose mostly 108 µM), for the others: at the highest dose activity change, negative = inhibition, most hits filed as inhibitors | 1.1% of 580,000 active | AID 1671190; also: potency is read from the fitted curve at half-maximal effect
Target sequence (P18054 whole entry, looked up): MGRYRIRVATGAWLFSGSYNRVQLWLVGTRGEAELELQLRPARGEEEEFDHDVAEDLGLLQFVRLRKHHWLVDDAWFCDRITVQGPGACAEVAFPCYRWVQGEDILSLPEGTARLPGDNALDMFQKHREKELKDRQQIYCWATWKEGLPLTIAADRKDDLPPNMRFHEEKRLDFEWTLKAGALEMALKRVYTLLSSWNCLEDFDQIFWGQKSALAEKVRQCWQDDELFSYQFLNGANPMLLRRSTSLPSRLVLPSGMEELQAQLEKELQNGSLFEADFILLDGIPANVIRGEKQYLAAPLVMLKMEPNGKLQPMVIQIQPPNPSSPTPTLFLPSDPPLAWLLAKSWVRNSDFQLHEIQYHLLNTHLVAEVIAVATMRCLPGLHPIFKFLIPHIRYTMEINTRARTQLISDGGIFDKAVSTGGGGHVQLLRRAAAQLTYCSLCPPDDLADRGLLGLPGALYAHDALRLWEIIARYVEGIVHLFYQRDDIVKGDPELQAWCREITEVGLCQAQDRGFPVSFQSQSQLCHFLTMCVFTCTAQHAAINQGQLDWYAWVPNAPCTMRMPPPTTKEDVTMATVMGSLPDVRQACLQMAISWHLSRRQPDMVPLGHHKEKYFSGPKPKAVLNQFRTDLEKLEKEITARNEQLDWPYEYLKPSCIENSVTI
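Purified human 12hLO (150 nM final) in 25 mM Hepes, 0.01% Triton X-100, pH 7.0 was preincubated 15 min at room temperature with compound. Then 40 uM arachidonic acid was added, 30 min. Hydroperoxide was read by Fe-XO absorbance ratio 573/405 nm.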
* marks the source's active call; other numbers are inactive results; ? = inconclusive; / = not tested or not shown; [ ] = dose if it differs, or a comment. Unless noted, calls follow the shape of the dose curve; as a rule, active = well fitted curve in the direction sought with a large enough effect; inconclusive = small, poorly fitted or top-dose-only effect, or another doubt; inactive = no such curve, though single readings can be large; an effect the other way counts as inactive or inconclusive. Unless noted, % is scaled to controls: 0 for no effect and ±100 for the full control effect.

SMILES	IL1B secr inh	TDP1 cell noCPT	TDP1 cell CPT	HT1080 IDH1KD tx	HT1080NT lethal	12-LOX inh
O/C(=C\c1nc2ccccc2nc1/C=C(\O)c1ccccc1)c1ccccc1	-98*	?	?	?	21µM*	/
C[C@H](CO)N1C[C@H](C)[C@@H](CN(C)S(=O)(=O)c2ccc(Cl)cc2)Oc2ccc(NS(=O)(=O)c3ccccc3)cc2CC1=O	-27	?	10µM*	?	-22%	-15%
COc1ccc(-c2csc(NC(=O)Nc3ccccc3)n2)cc1	-6	-20%	-29%	-10%	-4%	?
COc1cc(NC(=O)NCCN2CCN(c3ccc(Cl)cc3)CC2)ccc1C	-60*	?	?	-2%[9.24 µM]	?	5%
Cc1cc(Nc2ccccc2O)c2ccccc2n1	-63*	?	?	0%	-25%	-10%
COc1ccc(CCc2nc3nccc(-c4ccc(OC)cc4)n3n2)cc1	/	/	/	/	/	13%
Cc1ccc(-c2nnc(CSc3nnc(COc4ccccc4)n3-c3ccccc3)o2)cc1	4	?	?	?	-22%	0%
COC/C=C/C1=CC2=CC(=O)C(C)(OC(=O)c3cnc4ccccc4n3)C(=O)C2=CN1Cc1ccccc1 (stereo not drawn)	0	16µM*	?	-19%	-30%	?
COc1ccc(-c2nc3ccc(C(=O)NCc4ccccc4)cc3nc2-c2ccc(OC)cc2)cc1	/	15µM*	?	/	/	-28%
CC(=O)NNc1nc(-c2ccccc2)cs1	42	?	21µM*	-2%	0%	-19%
Cc1oc2c(c1C(=O)NC1CCCC1)CN(Cc1ccc(F)cc1)CC2	/	/	/	/	/	13µM*
COc1cccc(C2C(C(=O)Nc3ccccc3OC)=C(C)Nc3nc4ccccc4n32)c1 (stereo not drawn)	/	15µM*	?	/	/	-8%
CN1CCCN(C(=O)c2ccncc2)c2ccccc21	/	/	/	/	/	20%
CC(C)c1cc(-c2nc(-c3ccc(Br)cc3)no2)n[nH]1	/	?	?	/	/	-9%
CC(CNC(=O)c1nnc(C(=O)Nc2cccc(Cl)c2)s1)c1ccccc1 (stereo not drawn)	/	/	/	/	/	-5%
CCCCc1ccc(-n2nnnc2SCC(=O)Nc2cc(OC)c([N+](=O)[O-])cc2C)cc1	-8	18µM*	?	2%	1%	7%
Cc1cccn2c(=O)c(/C=C(\C#N)C(=O)NC3CCS(=O)(=O)C3)c(Oc3ccc(F)cc3)nc12 (stereo not drawn)	-25	21µM*	?	?	?	?
COc1ccc2nc(N3C(=O)C(O)=C(C(=O)c4ccco4)C3c3ccccc3OC)sc2c1 (stereo not drawn)	13	?	?	-1%	4%	?
O=C(c1nc2nc(-c3cccs3)cc(C(F)(F)F)n2n1)N1CCC2(CC1)OCCO2	/	/	/	/	/	4%
C[C@@H]1CN([C@@H](C)CO)C(=O)c2cc(C#CCN(C)C)cnc2O[C@H]1CN(C)Cc1ccc2c(c1)OCO2	-15	1%	21%	3%	0%	-23%
N#CC1(NC(=O)CSc2ccc3ccccc3n2)CCCCC1	/	/	/	/	/	7%
Cc1cc(C)nc(Sc2c(C)nn(-c3ccccc3)c2C)n1	7	21µM*	?	-1%	1%	5%
COc1ccc(C(=O)Nc2scc(-c3ccc(Cl)cc3Cl)c2C(N)=O)cc1	?	15µM*	?	1%	12%	14%
O=C(NNc1nc(=O)c2cccnc2s1)c1ccccc1O	118	0.016µM*	0.0052µM*	?	-27%	6%
COC(=O)c1ccccc1NC(=O)CSc1nc2sc3c(c2c(=O)[nH]1)CCCC3	/	9.2µM*	12µM*	/	/	?
SMILES	IL1B secr inh	TDP1 cell noCPT	TDP1 cell CPT	HT1080 IDH1KD tx	HT1080NT lethal	12-LOX inh
CCc1ccc2occ(CC(=O)Nc3ccc(C)c(C)c3)c2c1	/	13µM*	?	/	/	5%
O=C(c1ccncc1)N1CCC2(CC1)CCN(c1ncccn1)CC2	/	-28%	-8%	/	/	1%[57.4 µM]
CCOc1ccc(NC(=O)Cn2c(=O)n(CCCCCC(=O)NCc3ccccc3)c(=O)c3sccc32)cc1	/	16µM*	?	/	/	?
CCN1CCN(c2ccc(S(=O)(=O)N3CCCCC3)cc2NC(=O)c2ccc(F)cc2)CC1	-9	21µM*	?	-25%	-4%	?
Cc1ccc2nc(COc3cccc(NC(=O)COc4ccc(F)cc4)c3)cc(=O)n2c1	/	-22%	-16%	/	/	-19%
COc1ccc(S(=O)(=O)Nc2cc(-c3c(O)ccc4ccccc34)c(O)c3ccccc23)cc1	/	/	/	/	/	8.6µM*
CCN(CC)CCNC(CC(=O)Nc1ccc(Cl)cc1Cl)C(=O)O (stereo not drawn)	-12	-6%	26%	-1%	1%	13%
COc1cccc(CCNC(=O)CC(C)(C)C)c1	/	/	/	/	/	18%
COc1cc2oc(=O)cc(-c3ccc(-c4ccc(O)cc4)cc3)c2c(OC)c1OC	-14	18µM*	?	-23%	-22%	-21%
COc1ccc(S(=O)(=O)NC[C@@H]2C=C(C)[C@H](CC(=O)NCc3ccc(C#N)cc3)C[C@H]2C(C)C)cc1	/	/	/	/	/	35µM*
O=C(Nc1ccccc1)N1CCC2(CC1)CCN(C(=O)c1csnn1)CC2	/	-9%	12%	/	/	3%[57.4 µM]
COc1cc(C(=O)N/N=C/c2sc(=O)n(-c3ccccc3)c2Cl)cc(OC)c1OC	-71*	?	?	11%	0%	2%
COc1cccc(N2CCN(C(=O)CC(NC(=O)c3ccccc3)c3ccccc3)CC2)c1 (stereo not drawn)	-11	-30%	-20%	-2%	5%	-12%
O=C1NC(=NC2CCCC2)C2(CCN(Cc3cccnc3)C2)N1c1cc(F)cc(F)c1 (stereo not drawn)	/	/	/	/	/	0%[6.33 µM]
CCCSc1nc2c(cnn2-c2ccccc2)c(=O)n1N	-63*	?	-2%	-10%	-1%	2%
